Measurements reported in PubChem BioAssay (NCI).
This is part of a sample that, as a whole, favours compounds with a hit. Of some 83,000 tested, about 20% had one in any assay.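 Compound tested at a single concentration for 48 hours in 96-well plates; a percent growth value below 10 was scored as active.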 Unmarked numbers belong to inactive results. Calls of active or inactive are those of the source.

Experiments:
Assay in all cases: NCI-60 one-dose screen, 48 h (100 = growth as untreated, 0 = no growth, -100 = all killed)
Details in all cases: 10 µM unless noted
HCT-15 colon = system: HCT-15 colon
HT29 colon = system: HT29 colon
SNB-75 CNS = system: SNB-75 CNS
SNB-19 CNS = system: SNB-19 CNS
U251 CNS = system: U251 CNS
PC-3 prostate = system: PC-3 prostate
SK-MEL-5 melanoma = system: SK-MEL-5 melanoma
UACC-62 melanoma = system: UACC-62 melanoma
LOX IMVI melanoma = system: LOX IMVI melanoma
SK-MEL-28 melanoma = system: SK-MEL-28 melanoma

Compound	growth (HCT-15 colon)	growth (HT29 colon)	growth (SNB-75 CNS)	growth (SNB-19 CNS)	growth (U251 CNS)	growth (PC-3 prostate)	growth (SK-MEL-5 melanoma)	growth (UACC-62 melanoma)	growth (LOX IMVI melanoma)	growth (SK-MEL-28 melanoma)
C[C@@H](Oc1cc(C(=O)Nc2ccc(C(=O)N3CCN(C)CC3)cc2)nnc1N)c1c(Cl)ccc(F)c1Cl	46.9%	9.76% (active)	71.2%	75.7%	52.1%	52.4%	36.8%	62%	33.2%	70.9%
C[C@@H](N)c1ccc(C(=O)Nc2ccnc3[nH]ccc23)cc1	68.3%	32%	6.4% (active)	60.7%	46.7%	44.9%	67.8%	82.1%	45.5%	63%
COc1ccc2c(OCc3nnc4ccc(-c5ccccc5)nn34)ccnc2c1	96.9% [2.5 µM]	94.1% [2.5 µM]	93.5% [2.5 µM]	106% [2.5 µM]	110% [2.5 µM]	96.9% [2.5 µM]	91.9% [2.5 µM]	108% [2.5 µM]	2.5% [2.5 µM] (active)	111% [2.5 µM]
O=CC(OC(=O)c1ccccc1)C(OC(=O)c1ccccc1)C(COC(c1ccccc1)(c1ccccc1)c1ccccc1)OC(=O)c1ccccc1 (stereo not given)	48.8%	52.6%	94%	78.8%	19%	3.19% (active)	70.3%	63.4%	13.8%	0.343% (active)
COc1ccc(OC)c(NC2=C(SCCc3ccccc3)C(=O)c3ccccc3C2=O)c1	64.2%	106%	78%	82.2%	77%	64.7%	80.9%	62.1%	66.4%	108%
Cc1cc(NCC(=O)Nc2ccc(-c3nc4ccccc4s3)cc2)no1	90.7%	105%	111%	96.5%	88.1%	96.6%	87.7%	86.5%	-42.7% (active)	110%
CCN1CCN(Cc2ccc(-c3cc4c(N[C@H](C)c5ccccc5)ncnc4[nH]3)cc2)CC1	50.1%	4.82% (active)	75.1%	46.2%	56.8%	41.3%	59.8%	7.59% (active)	13.5%	16.7%
CO[C@@H](C(=O)N1Cc2[nH]nc(NC(=O)c3ccc(N4CCN(C)CC4)cc3)c2C1)c1ccccc1	74.2%	-34.7% (active)	-85.5% (active)	28.3%	16%	26.5%	-20.5% (active)	30.6%	-89% (active)	45.5%
O=C(NOC[C@H](O)CO)c1ccc(F)c(F)c1Nc1ccc(I)cc1F	53%	7.15% (active)	59.9%	49.1%	38.6%	92.8%	42.5%	-10.7% (active)	23.1%	-2.06% (active)
ClCc1ccc(-c2ccc(Cn3cnc4nc(Cl)nc(Cl)c43)cc2)cc1	-5.13% (active)	-8.13% (active)	-2.49% (active)	6.84% (active)	-69.9% (active)	-9.15% (active)	-85.1% (active)	-20.5% (active)	-82.6% (active)	1.02% (active)
Cc1cc2c(-c3nc4ccccn4c3Nc3cccc4ccccc34)c(O)c(O)cc2c(O)c1-c1c(C)cc2c(-c3nc4ccccn4c3Nc3cccc4ccccc34)c(O)c(O)cc2c1O	41.4%	27.5%	30%	15.6%	12.9%	16%	1.82% (active)	1.11% (active)	9.84% (active)	34.5%
Oc1ccc(C(c2ccc(O)cc2)C(Cl)(Cl)Cl)cc1	93.4%	110%	66.4%	99.9%	106%	75.2%	100%	79.8%	87.6%	113%
CC(=O)NCC(=O)N1[C@@H]2CC[C@H]1c1ccc(Nc3ncc(C(F)(F)F)c(NC4CCC4)n3)cc12	26.8% [2.5 µM]	14.1% [2.5 µM]	19.7% [2.5 µM]	73.9% [2.5 µM]	56.2% [2.5 µM]	57.2% [2.5 µM]	58.1% [2.5 µM]	56.3% [2.5 µM]	22% [2.5 µM]	70.8% [2.5 µM]
Cc1cc2c(-c3nc4ccccn4c3N)c(O)c(O)cc2c(O)c1-c1c(C)cc2c(-c3nc4ccccn4c3N)c(O)c(O)cc2c1O	17.8%	8.01% (active)	18%	12.8%	8% (active)	16.3%	-7.68% (active)	5.54% (active)	7.21% (active)	38.3%
COc1ccc(F)c(F)c1C(=O)c1cnc(NC2CCN(S(C)(=O)=O)CC2)nc1N	3.08% (active)	-25.5% (active)	-66.1% (active)	12.6%	0.678% (active)	0.205% (active)	-42.1% (active)	-44.5% (active)	6.39% (active)	-35.3% (active)
CNC(=O)c1cc(Oc2ccc3nc(NC(=O)Nc4ccc(Cl)c(C(F)(F)F)c4)sc3c2)ccn1	23.5%	3.52% (active)	-58.8% (active)	33.5%	-9.69% (active)	12.4%	25.7%	8.48% (active)	1.46% (active)	34.7%
CCn1cc(-c2ccnc3[nH]c(-c4cccc(CN(C)C)c4)cc23)c(-c2ccc(NC(=O)N(C)C)cc2)n1	24.6%	-7.89% (active)	-52.6% (active)	55%	38.2%	30.6%	37.5%	39.9%	-76.9% (active)	45.2%
CC1(COc2ccc3c(c2)ncn3-c2ccc3cccc(N4CCC(N)CC4)c3n2)COC1	10.5%	0% (active)	14.4%	7.04% (active)	-36.4% (active)	30.2%	-13.8% (active)	99.3%	-57.2% (active)	15.2%
Cc1nc(-c2cn3c(n2)-c2ccc(-c4cnn(C(C)(C)C(N)=O)c4)cc2OCC3)n(C(C)C)n1	30.8%	10.5%	-5.53% (active)	30.8%	23.5%	23.5%	8.62% (active)	-22.6% (active)	11.6%	9.16% (active)
O=C(CNc1nc2ccccc2s1)Nc1ccc(-c2nc3ccccc3s2)cc1	105%	109%	99%	100%	89.1%	95%	103%	94.6%	75.8%	113%
CC/C=C\C[C@H]1C/C=C2/C(=O)C=C[C@@H]2C/C=C\CCCC(=O)O1	-33.8% (active)	-29.2% (active)	47%	12.6%	-80.9% (active)	-42.6% (active)	-88.4% (active)	-57.6% (active)	-76.1% (active)	-28.6% (active)
CC(C)(C)c1cnc(CSc2cnc(NC(=O)C3CCNCC3)s2)o1	22.8%	-9.89% (active)	-39.5% (active)	12.4%	2.2% (active)	0.914% (active)	-47.2% (active)	-49.7% (active)	6.56% (active)	-12.8% (active)
CC[C@@H]1C(=O)N(C)c2cnc(Nc3ccc(C(=O)NC4CCC(N5CCN(CC6CC6)CC5)CC4)cc3OC)nc2N1C(C)C (stereo not given in full)	2.76% (active)	-25.9% (active)	-8.67% (active)	25.9%	-16.3% (active)	9.7% (active)	-96.5% (active)	-47.3% (active)	-72.1% (active)	-72.3% (active)
Cn1ncc(Cl)c1-c1cc(C(=O)N[C@H](CN)Cc2cccc(F)c2)sc1Cl	16.9%	0.334% (active)	-46.2% (active)	9.05% (active)	-45.2% (active)	9.61% (active)	-96.1% (active)	-19.5% (active)	-51.9% (active)	-72.7% (active)
CCOC(=O)C1=C(C)NC(=O)NC1c1cc(=O)oc2ccc(C)cc12 (stereo not given)	104%	95.2%	97%	106%	102%	97.2%	98.2%	99%	97.5%	107%
